Bioassay records deposited in PubChem BioAssay by National Center for Advancing Translational Sciences (NCATS).
FLuc inh – Firefly luciferase inhibition profiling of diverse chemical library using quantitative high-throughput screening; Luciferin 4-monooxygenase (Photinus pyralis), P08659; purified P. pyralis luciferase, luminescence, biochemical; Potency, µM (top dose mostly 115 µM), usual class: inhibitors; hit rate 2.5% among 76,000; AID 1347043, 2019; note: nearly all actives have a fitted effect of over 65% in size
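Purified P. pyralis luciferase (10nM final) in 50mM Tris acetate pH 7.5, 10mM Mg acetate, 0.01% Tween-20, 0.05% BSA with 10uM D-luciferin and 10uM ATP. Compounds titrated qHTS. Luminescence imaged on CCD.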
GPT2 inhibitor – Primary qHTS assay for inhibitors of Glutamate pyruvate transaminase 2 (GPT2). Alanine aminotransferase 2 (Homo sapiens), Q8TD30. Recombinant GPT2, coupled pyruvate oxidase/HRP Amplex Red fluorescence. Potency, µM (highest dose often 57.7 µM), inactives show top-dose activity change, negative = inhibition, actives largely listed as inhibitors. hit rate 0.25% among 100,000. AID 1671188, 2021; note: nearly all actives have a fitted effect of over 60% in size
Target sequence (Q8TD30 whole entry, looked up): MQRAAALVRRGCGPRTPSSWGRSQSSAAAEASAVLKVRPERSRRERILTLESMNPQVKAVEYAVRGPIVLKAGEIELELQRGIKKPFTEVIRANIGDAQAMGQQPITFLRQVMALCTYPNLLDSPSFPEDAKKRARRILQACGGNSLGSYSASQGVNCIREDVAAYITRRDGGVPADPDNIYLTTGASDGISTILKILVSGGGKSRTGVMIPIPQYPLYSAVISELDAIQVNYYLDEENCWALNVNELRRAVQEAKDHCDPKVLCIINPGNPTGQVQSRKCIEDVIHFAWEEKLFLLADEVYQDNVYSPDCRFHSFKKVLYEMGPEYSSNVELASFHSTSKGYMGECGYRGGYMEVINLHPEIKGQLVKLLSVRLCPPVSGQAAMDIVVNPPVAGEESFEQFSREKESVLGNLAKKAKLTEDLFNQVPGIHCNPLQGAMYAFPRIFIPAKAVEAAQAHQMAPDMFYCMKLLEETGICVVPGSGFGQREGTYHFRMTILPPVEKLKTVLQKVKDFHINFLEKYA
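Inhibition is scored from Amplex Red fluorescence generated when pyruvate oxidase and HRP act on pyruvate released by GPT2. Reactions contain 10ng/uL enzyme, 250uM a-KG and 2mM L-alanine and run 30 min at room temperature.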
NIH3T3 tox – Cytotoxic Profiling in NIH 3T3 Cell Line of Diverse Libraries Using Quantitative High-Throughput Screening. Potency, µM (series often up to 96.7 µM), for the others: at the top dose activity change, negative = cytotoxicity, usual class: inhibitors. AID 1345082, 2018. NIH 3T3 viability, CellTiter-Glo ATP luminescence, 48-72 h. hit rate 4.3% among 94,000; note: nearly all actives have a fitted effect of over 55% in size
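ATP-dependent luminescence (CellTiter-Glo) served as the viability signal for NIH 3T3 cells treated with compound for 48 or 72 hr at 37 °C.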
HEK293 tox – Cytotoxic Profiling in HEK 293 Cell Line of Diverse Libraries Using Quantitative High-Throughput Screening; HEK 293 viability, ATP luminescence (CellTiter-Glo), 48-72 h; Potency, µM (doses to about 115 µM), without a hit: top-dose activity change, negative = cytotoxicity, usual class: inhibitors; hit rate 6.6% among 94,000; AID 1345083, 2018; note: nearly all actives have a fitted effect of over 60% in size
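Read-out: CellTiter-Glo ATP luminescence. Cells: HEK 293, 250 cells/well. Exposure: 48 or 72 hr, 37 degree Celsius.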
hNpr1 antagonist – Natriuretic polypeptide receptor (hNpr1) antagonism - Primary qHTS; Atrial natriuretic peptide receptor 1 (Homo sapiens), P16066; HEK293 hNpr1 GloSensor cGMP, ANP-stimulated luminescence; AID 1347048, 2019; hit rate 1.6% among 76,000; Potency, µM (top dose mostly 46.3 µM), for inactives: at the highest dose activity change, negative = inhibition, actives largely listed as inhibitors; calls by dose curve; note: nearly all actives have a fitted effect of over 60% in size
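Compound pre-incubated 30 min at room temperature on GloSensor-loaded HEK293 cells stably carrying hNpr1 and the pGS-40F cGMP biosensor. Stimulation uses hNppA at 0.1 nM final; luminescence is taken at baseline and 20 min post-agonist.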
The depositor's hits bear a star; i = inactive; ? = inconclusive; . = not tested or not shown; ! = not confirmed by another sample; [ ] = another dose, or the depositor's remark. In the library only some 10% were active in any assay of this set; here they are far more common. Unless noted, calls come from the whole dose curve; as a rule, active = well fitted curve in the direction sought with a large enough effect; inconclusive = small, poorly fitted or top-dose-only effect, or another doubt; inactive = no such curve, though single readings can be large; an effect the other way counts as inactive or inconclusive. % is set by controls: 0 for no effect and ±100 for the full control effect; potency is the fitted concentration of half-maximal effect.

SMILES	FLuc inh	GPT2 inhibitor	NIH3T3 tox	HEK293 tox	hNpr1 antagonist
CC(C)C[C@@H]1N[C@H](C(=O)NC2CCCC2)Cc2c[nH]c3cccc1c23	i	-11%[88.5 µM]	50µM*	32µM*	-4%[70.6 µM]
Cc1ccc(CN2CCCC23Cc2ccccc2CNC3=O)cc1 (configuration not stated)	.	i	?	?	.
Cc1ccc(C(=O)N2CCc3onc(-c4cccc5ccccc45)c3C2)cc1	i	-8%	?	40µM*	-4%
Cc1ccc(-c2nc(C(=O)N3CCN(c4cccc(C)c4)CC3)no2)cc1	18µM*	i	?	?	4%
Cc1nn(-c2ccc(C(C)(C)C)cc2)c(C)c1[C@@H]1C=C[C@@H](NC(=O)NCc2ccccc2)C1	?	3%[88.5 µM]	?	28µM*	18µM*
Cc1ccccc1C(=O)NC1CCN(c2nccc(Nc3ccccc3F)n2)CC1	.	i	?	20µM*	.
O=C(Nc1ccc(F)cc1)c1ccc2oc(-c3cccnc3)nc2c1	.	1%	-16%	-20%	.
COc1ccc2ccc(OCc3nc(C(=O)NCc4cnc(C)cn4)co3)cc2c1	i	i	?	?	-22%
Cc1noc(C)c1[S+](=O)([O-])N1CCCN(c2ccc3nnc(-c4ccccc4)n3n2)CC1	.	.	-30%	79µM*	.
CCCS(=O)(=O)N1CCCC1c1nc2ccccc2s1 (configuration not stated)	i	-38%	-29%	?	9%
Cc1cnc(CCNC(=O)CCc2nc3ccccc3s2)n1C1CC1	.	?	-14%	4%	.
Cc1noc(-c2ccc(OC3CN(C(=O)c4sccc4C)C3)cc2)n1	i	?	?	?	?
C[C@@]12CO[C@@H](Cc3ccccc3)O[C@@H]1CC[C@]1(C)C2CC[C@@H](O)[C@H]1CC(=O)NCc1cc(F)cc(F)c1 (some centres not stated)	i	-18%	40µM*	40µM*	-15%
C[S+](=O)([O-])N1CCc2nc(C3CC3)nc(-c3ccc(Cl)cc3)c2C1	.	4%	32µM*	?	.
OC(c1cccc(C(F)(F)F)c1)c1nc(Nc2ccc(F)cc2)n[nH]1 (configuration not stated)	i	3%[88.5 µM]	?	79µM*	-26%[70.6 µM]
Cc1nnc(-c2cc(-c3ccc(CO)cc3)ccn2)n1Cc1ccccc1	i	2%[88.5 µM]	?	?	2%[70.6 µM]
Cc1ccc(NC2=N[C@H]3[C@@H](O)[C@H](O)C[C@H](C(=O)N4CCC(C(N)=O)CC4)[C@H]3S2)cc1	50µM*	i	1%[174 µM]	-4%[172 µM]	-1%[70.6 µM]
Cc1ccc(-n2cc(CN3CCC(CCO)CC3)c(-c3cccc(C)c3)n2)cc1	i	i	?	?	-13%
CC(C)NC(=O)c1ccc2oc(-c3ccccn3)nc2c1	.	i	-29%	?	.
O=C(NCc1ccc(F)cc1F)c1ccc(N2CC3CC(C2)[C@H]2CCCC(=O)N2C3)nc1 (some centres not stated)	i	i	28µM*	-2%	3%
C[C@H]1CCCN1C(=O)c1nnc(COc2ccccc2)n1-c1ccccc1	i	-16%[88.5 µM]	89µM*	?	-13%[70.6 µM]
COc1ccccc1Cn1c(-c2cccc(Cl)c2)nc(C)c(CCO)c1=O	i	?	?	?	0%
CN1c2cc(C(=O)Nc3cccc(Cl)c3)ccc2C(=O)N2CCCCC21 (configuration not stated)	14µM*	1%	?	?	-12%
Cc1ccc(NC(=O)N2CCc3c(C(=O)NCCCN4CCCC4=O)cccc32)cc1	0.28µM*	-7%	?	45µM*	1.4µM*
O=C(NCCc1cccs1)c1cccc2c1CCN2C(=O)Nc1ccccc1	16µM*	i	?	?	-20%
SMILES	FLuc inh	GPT2 inhibitor	NIH3T3 tox	HEK293 tox	hNpr1 antagonist
Fc1ccc(-c2cnc3n[nH]c(-c4ccccc4)c3n2)cc1	i	i	28µM*	?	-2%[70.6 µM]
Cc1ccc(C2=NC3(CCN(C(=O)c4cc(F)ccc4F)CC3)ON2)cc1	i	3%	?	?	-6%
O=C(NCc1ccccc1)c1nc2c(o1)CCN(Cc1c(F)cccc1F)CC2	i	-14%[88.5 µM]	?	-28%[172 µM]	3%[70.6 µM]
CC(C)CNC(=O)Cc1c[nH]c2ncc(-c3cnn(C)c3)cc12	i	-14%[88.5 µM]	45µM*	-22%[172 µM]	5%[70.6 µM]
Cc1onc(C(=O)N2CCC(CCOc3ccc(F)cc3)C2)c1Cn1cc(Cl)cn1 (configuration not stated)	i	i	45µM*	?	?
Oc1ccccc1CN1CCOC[C@H]1c1ncc(-c2ccc(F)cc2)[nH]1	i	-11%[88.5 µM]	-29%[138 µM]	?	-24%[70.6 µM]
COCCCn1c(C)cc(C(=O)N2CC(c3noc(COc4ccc(F)cc4)n3)C2)c1C	.	-9%	?	?	.
Cc1ccc(OCc2nc(C3CCN(C(=O)Cc4cccc(F)c4)C3)no2)cc1 (configuration not stated)	.	4%	?	?	.
COc1ccc(Nc2cc3c(cn2)CN(CCc2ccccc2)CCN3)cn1	i	-15%[88.5 µM]	50µM*	63µM*	-7%[70.6 µM]
Cc1nnc(SCC2=C(C(=O)O)N3C(=O)[C@@H](NC(=O)Cn4cnnn4)[C@H]3SC2)s1	.	i	.	.	.
CCCCNC(=O)c1cccc2c1CCN2C(=O)C1CC1	i	i	?	3%	-2%
COc1ccccc1-c1ccc(CN2CCC(NC(=O)C3CCCCC3)C2)cc1 (configuration not stated)	.	.	32µM*!	?	.
Cc1nn(-c2ccc(C(C)(C)C)cc2)c(C)c1[C@@H]1C=C[C@@H](NCc2ccco2)C1	50µM*	4%[88.5 µM]	?	11µM*	-30%[70.6 µM]
Cc1nc2c(c(-c3ccc(Cl)cc3)n1)CCN(C(=O)NC1CCCC1)CC2	.	i	?	-26%	.
COc1ccc(-c2ccccc2C(=O)NCCc2ccccc2)nn1	.	.	-22%	-28%	.
